Experimental data published in PubChem BioAssay (NCI).
The panel holds about 79,000 compounds, 15% with a hit somewhere; the sample as a whole holds those more often. The source made the active and inactive calls. Rule as the data show it: active = growth inhibition above about 70%; inactive = the rest.

How the values were obtained:
[1] = NCI Yeast Anticancer Drug Screen. Data for the mec2-1 strain (AID 157); conditions: S. cerevisiae mec2-1 strain, active compounds read high
How it was run: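 Strain: mec2-1 (DNA repair/cell cycle alteration). Compound exposure, then growth measured; inhibition expressed relative to vehicle.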

[2] = NCI Yeast Anticancer Drug Screen. Data for the sgs1 mgt1 strain (AID 161);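 also: 0% = growth of cultures given vehicle only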; conditions: S. cerevisiae sgs1 mgt1 strain, active compounds read high
How it was run: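 Inhibition of yeast growth, normalised to vehicle-treated controls, is reported for a strain bearing genetic alterations in DNA damage repair.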

[3] = NCI Yeast Anticancer Drug Screen. Data for the CLN2oe strain (AID 163);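 also: 0% = growth of vehicle-only control cultures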; conditions: S. cerevisiae CLN2oe strain, active compounds read high
How it was run: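 Growth of a genetically modified yeast strain is measured after compound exposure and compared with cultures given vehicle alone.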

[4] = NCI Yeast Anticancer Drug Screen. Data for the cln2 rad14 strain (AID 165);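 also: 0% = growth equal to vehicle treated cultures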; conditions: S. cerevisiae cln2 rad14 strain, active compounds read high
How it was run: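 Compounds are applied to the cln2 rad14 yeast strain, and growth is then compared with that of vehicle-treated cultures to give inhibition.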

[5] = NCI Yeast Anticancer Drug Screen. Data for the bub3 strain (AID 167); conditions: S. cerevisiae bub3 mutant strain, active compounds read high
How it was run: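 Yeast carrying a defined mutation is treated with each compound, and growth is compared with that of vehicle-exposed cells to give inhibition.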

[6] = NCI Yeast Anticancer Drug Screen. Data for the mlh1 strain (AID 171);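 also: 0% = growth of vehicle-treated control cultures of the same strain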; conditions: S. cerevisiae mlh1 strain growth inhibition, active compounds read high
How it was run: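 Growth of the mutant yeast strain after compound exposure, expressed as inhibition relative to vehicle-only controls.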

[7] = NCI Yeast Anticancer Drug Screen. Data for the sgs1 strain (AID 173);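 also: 0% = growth of vehicle-only control cultures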; conditions: S. cerevisiae sgs1 mutant, active compounds read high
How it was run: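 Growth of a yeast strain bearing a defined genetic alteration is measured after compound treatment. Inhibition is expressed relative to vehicle-only controls.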

[8] = NCI Yeast Anticancer Drug Screen. Data for the mlh1 rad18 strain (AID 175); conditions: S. cerevisiae mlh1 rad18 strain growth inhibition, active compounds read high
How it was run: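 Read-out is yeast growth inhibition, calculated against vehicle-only controls. The compound was applied to a strain engineered with DNA damage repair alterations.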

[9] = NCI Yeast Anticancer Drug Screen. Data for the rad18 strain (AID 177); conditions: S. cerevisiae rad18 mutant growth inhibition, active compounds read high
How it was run: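 Growth of the mutant yeast strain after compound exposure, normalised to vehicle-only cultures.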

[10] = NCI Yeast Anticancer Drug Screen. Data for the rad52 strain (AID 147);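 also: 0% = growth of vehicle-treated control cultures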; conditions: S. cerevisiae rad52 mutant growth inhibition, active compounds read high
How it was run: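 Compounds are applied to a genetically defined yeast strain lacking normal DNA damage repair, and inhibition of growth is expressed relative to cultures given vehicle only.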

[11] = NCI Yeast Anticancer Drug Screen. Data for the wt1 strain (AID 149);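 also: 0% = growth of vehicle-treated wt1 cultures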; conditions: S. cerevisiae wt1 strain (SPY 50644) growth inhibition, active compounds read high
How it was run: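 wt1 yeast, compound-treated; % growth inhibition vs vehicle control.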

[12] = NCI Yeast Anticancer Drug Screen. Data for the rad50EPP+ strain (AID 151);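 also: 0% = growth of vehicle-treated control cultures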; conditions: S. cerevisiae rad50 mutant strain, active compounds read high
How it was run: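 Compounds were applied to the rad50EPP+ yeast strain, which bears a defined DNA repair alteration, and growth inhibition was determined relative to vehicle-treated cultures.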

[13] = NCI Yeast Anticancer Drug Screen. Data for the mgt1 strain (AID 153); conditions: S. cerevisiae mgt1 mutant growth inhibition, active compounds read high
How it was run: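 Strain: mgt1 yeast, one of a set carrying defined DNA damage repair or cell cycle control alterations. Compound-treated growth compared with vehicle.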

[14] = NCI Yeast Anticancer Drug Screen. Data for the rad50 strain (AID 155);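 also: 0% = growth of vehicle-only cultures of the same strain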; conditions: S. cerevisiae rad50 strain growth inhibition, active compounds read high
How it was run: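 Genetically altered yeast (DNA repair pathway); compound treatment; growth inhibition vs vehicle ctrl.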

[15] = NCI Yeast Anticancer Drug Screen. Data for the wt2 strain (AID 169);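 also: 0% = growth of vehicle-treated yeast cultures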; conditions: S. cerevisiae wt2 strain growth inhibition, active compounds read high
How it was run: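 This strain belongs to a panel of yeast strains with defined genetic alterations in DNA damage repair or cell cycle control. Compounds are applied, and growth inhibition is measured against vehicle-treated cultures.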

[16] = at 5.0 µM (retest, dose inferred, filed as 0.5)
[17] = at 50.0 µM (retest, dose inferred, filed as 5.0)

Measured: growth inhibition

CC(=O)Nc1ccc2c(c1)Cc1cc(N=C3C=CC(=O)O3)ccc1-2
inactive: [1]; at 50.0 µM 15.8% | [2]; [16] 54% | [2]; at 50.0 µM 49.1% | [3]; at 1.2 µM 6% | [3]; at 3.7 µM 16% | [3]; at 11.0 µM 47% | [4]; [16] 9% | [4]; at 50.0 µM 24.9% | [5]; at 1.2 µM -1% | [5]; at 3.7 µM 7% | [5]; [16] 32% | [5]; at 50.0 µM 29.5% | [6]; at 1.2 µM 12% | [6]; at 3.7 µM 25% | [7]; at 1.2 µM 14% | [7]; at 3.7 µM 34% | [8]; at 50.0 µM 0.7% | [9]; at 1.2 µM 12% | [9]; at 3.7 µM 31%
active: [1]; [16] 87% | [1]; at 11.0 µM 89% | [1]; at 33.0 µM 99% | [1]; [17] 99% | [1]; at 100.0 µM 99% | [2]; [17] 99% | [3]; at 33.0 µM 99% | [3]; at 100.0 µM 99% | [4]; [17] 99% | [5]; at 11.0 µM 72% | [5]; at 33.0 µM 99% | [5]; [17] 99% | [5]; at 100.0 µM 98% | [6]; at 11.0 µM 93% | [6]; at 33.0 µM 99% | [6]; at 100.0 µM 99% | [7]; at 11.0 µM 92% | [7]; at 33.0 µM 99% | [7]; at 100.0 µM 99% | [8]; [16] 82% | [8]; [17] 99% | [9]; at 11.0 µM 91% | [9]; at 33.0 µM 99% | [9]; at 100.0 µM 99%

Clc1ccc2c(c1)N(CCCN1CCCC13CCCCC3)c1ccccc1S2
active: [4]; at 50.0 µM 84% | [8]; [17] 95%
inactive: [10]; at 1.2 µM 1% | [10]; at 3.7 µM 3% | [10]; at 11.0 µM 2% | [10]; at 33.0 µM 1% | [10]; at 100.0 µM -7% | [11]; at 1.2 µM 1% | [11]; at 3.7 µM -3% | [11]; at 11.0 µM -5% | [11]; at 33.0 µM -5% | [11]; at 100.0 µM -7% | [12]; at 1.2 µM 0% | [12]; at 3.7 µM 3% | [12]; at 11.0 µM -2% | [12]; at 33.0 µM -3% | [12]; at 100.0 µM -7% | [13]; at 1.2 µM 2% | [13]; at 3.7 µM -1% | [13]; at 11.0 µM 3% | [13]; at 33.0 µM -2% | [13]; at 100.0 µM -2% | [14]; at 1.2 µM 4% | [14]; at 3.7 µM 10% | [14]; [16] 3% | [14]; at 11.0 µM 4% | [14]; at 33.0 µM 4% | [14]; [17] 61% | [14]; at 50.0 µM -2.15% | [14]; at 100.0 µM 2% | [1]; at 1.2 µM -3% | [1]; at 3.7 µM 3% | [1]; [16] -3% | [1]; at 11.0 µM 2% | [1]; at 33.0 µM 0% | [1]; [17] 20% | [1]; at 50.0 µM 39.8% | [1]; at 100.0 µM -8% | [2]; [16] -11% | [2]; [17] 43% | [2]; at 50.0 µM -25.4% | [3]; at 1.2 µM 2% | [3]; at 3.7 µM 4% | [3]; at 11.0 µM 4% | [3]; at 33.0 µM 3% | [3]; at 100.0 µM 2% | [4]; [16] -21% | [4]; [17] -5% | [15]; at 1.2 µM 1% | [15]; at 3.7 µM 2% | [15]; at 11.0 µM 0% | [15]; at 33.0 µM -2% | [15]; at 100.0 µM -2% | [6]; at 1.2 µM 0% | [6]; at 3.7 µM 2% | [6]; at 11.0 µM -4% | [6]; at 33.0 µM -15% | [6]; at 100.0 µM 8% | [7]; at 1.2 µM -2% | [7]; at 3.7 µM -3% | [7]; at 11.0 µM -6% | [7]; at 33.0 µM -7% | [7]; at 100.0 µM -6% | [8]; [16] -6% | [8]; at 50.0 µM 10.1% | [9]; at 1.2 µM -1% | [9]; at 3.7 µM -1% | [9]; at 11.0 µM -9% | [9]; at 33.0 µM -22% | [9]; at 100.0 µM -33%

O=[N+]([O-])c1ccc2c(c1)/C(=N/N=C1c3ccccc3Cc3ccccc31)c1cc([N+](=O)[O-])cc([N+](=O)[O-])c1-2
active: [10]; at 11.0 µM 91% | [10]; at 33.0 µM 98% | [10]; at 100.0 µM 96% | [11]; at 11.0 µM 99% | [11]; at 33.0 µM 99% | [11]; at 100.0 µM 97% | [12]; at 3.7 µM 86% | [12]; at 11.0 µM 99% | [12]; at 33.0 µM 97% | [12]; at 100.0 µM 94% | [13]; at 3.7 µM 74% | [13]; at 11.0 µM 99% | [13]; at 33.0 µM 98% | [13]; at 100.0 µM 93% | [14]; at 11.0 µM 96% | [14]; at 33.0 µM 98% | [14]; [17] 96% | [14]; at 50.0 µM 82.7% | [14]; at 100.0 µM 94% | [1]; at 3.7 µM 78% | [1]; at 11.0 µM 99% | [1]; at 33.0 µM 98% | [1]; [17] 96% | [1]; at 50.0 µM 81.5% | [1]; at 100.0 µM 95% | [2]; [16] 75% | [2]; [17] 98% | [2]; at 50.0 µM 89.2% | [3]; at 11.0 µM 99% | [3]; at 33.0 µM 99% | [3]; at 100.0 µM 95% | [4]; [17] 97% | [4]; at 50.0 µM 85.8% | [5]; at 11.0 µM 99% | [5]; at 33.0 µM 98% | [5]; [17] 98% | [5]; at 50.0 µM 85.9% | [5]; at 100.0 µM 91% | [15]; at 11.0 µM 98% | [15]; at 33.0 µM 98% | [15]; at 100.0 µM 94% | [6]; at 11.0 µM 99% | [6]; at 33.0 µM 98% | [6]; at 100.0 µM 93% | [7]; at 11.0 µM 99% | [7]; at 33.0 µM 99% | [7]; at 100.0 µM 95% | [8]; [17] 96% | [8]; at 50.0 µM 82.5% | [9]; at 3.7 µM 81% | [9]; at 11.0 µM 97% | [9]; at 33.0 µM 97% | [9]; at 100.0 µM 94%
inactive: [10]; at 1.2 µM 9% | [10]; at 3.7 µM 32% | [11]; at 1.2 µM -19% | [11]; at 3.7 µM 21% | [12]; at 1.2 µM -7% | [13]; at 1.2 µM 16% | [14]; at 1.2 µM -10% | [14]; at 3.7 µM 60% | [14]; [16] 9% | [1]; at 1.2 µM 16% | [1]; [16] 24% | [3]; at 1.2 µM 28% | [3]; at 3.7 µM 50% | [4]; [16] 25% | [5]; at 1.2 µM 4% | [5]; at 3.7 µM 57% | [5]; [16] 63% | [15]; at 1.2 µM 15% | [15]; at 3.7 µM 41% | [6]; at 1.2 µM 15% | [6]; at 3.7 µM 50% | [7]; at 1.2 µM 18% | [7]; at 3.7 µM 64% | [8]; [16] 27% | [9]; at 1.2 µM 50%
